Bioassay records deposited in PubChem BioAssay by Johns Hopkins Ion Channel Center.
KCNQ2 enhance – potentiators of rat KCNQ2 potassium channel; AID 2239; 310,000 compounds, 0.54% hits; CHO-K1 KCNQ2, FluxOR thallium flux fluorescence; active compounds read high; O88943; B-score at 10 µM;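 active = fluorescence ratio B-score at least 3 SD of library B-scores, with initial fluorescence B-score within 3 of them, cut at about 5.3 in these data; same plate scores as AID 2156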;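 also: B-score of peak minus minimum over baseline fluorescence ratio after K+ and Tl+ stimulus; positive B-score means potentiation of KCNQ2 with more thallium influx and brighter signal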
KCNQ2 block – inhibitors of rat KCNQ2 potassium channel | CHO-K1 KCNQ2, FluxOR thallium flux, 20 min; active compounds read low | B-score at 10 µM | 310,000 compounds, 1.1% hits | AID 2156;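 active = fluorescence ratio B-score at most minus 3 library SDs, with starting brightness B-score within 2 library SDs, cut at about -5.5 in these data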
Kir21 confirm – confirmation of mouse Kir2.1 potassium channel inhibitors. Tl flux remaining, % of negative control (active compounds read low), % at 10 µM. shares compounds with KCNQ2 enhance. 2,300 compounds, 41% hits. Kir2.1-expressing cells, FluxOR thallium flux fluorescence; active compounds read low. AID 2032;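 active = Primary-screen hit whose thallium flux fell at least 3 control SD below untreated wells in both duplicates, with normal baseline fluorescence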;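 also: 0% = blank wells without stimulus and 100% = stimulated no-compound controls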
HEK293 Tl flux – counter-screen for Kir2.1 inhibitors: effect in parental HEK293 cells; shares compounds with KCNQ2 enhance; FluxOR thallium flux fluorescence; 0% = unstimulated blank wells; FluxOR signal as % of negative control (100 = no effect), % at 10 µM; 2,300 compounds, 19% hits;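 active = dye signal at least 3 control SD above or below untreated wells in both duplicates, raw fluorescence within 3, either direction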;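 also: percent is based on the flux ratio of peak minus minimum fluorescence over baseline F0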
CHO-K1 Tl ctr – parental CHO-K1 activity in KCNQ2 potentiator counter-screen; 1,200 compounds, 43% hits; activity increase over 3SD of controls, % at 10 µM; AID 2282; parental CHO-K1 cells, FluxOR thallium flux fluorescence; zero = vehicle mean+3SD, 100% = vehicle-minus-blank window; shares compounds with KCNQ2 enhance;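 active = signal rise of at least 3 SD above the untreated control mean, in both duplicate wells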;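 also: counter screen of KCNQ2 potentiator hits so any rise reflects channel-independent effects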
KCNQ1 pot spec – tests whether KCNQ2 potentiators also act on human KCNQ1. shares compounds with KCNQ2 enhance. CHO KCNQ1 stable, FluxOR thallium flux fluorescence; beyond 3SD, as % of vehicle-control signal. activation over 3SD threshold, % at 10 µM. 1,200 compounds, 28% hits;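 active = fluorescence ratio rise of at least 3 SD of vehicle wells above their mean, in both replicate wells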;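 also: 0% = vehicle mean plus 3 SD and 100% = vehicle minus unstimulated blank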
Target sequence (P51787 whole entry, looked up): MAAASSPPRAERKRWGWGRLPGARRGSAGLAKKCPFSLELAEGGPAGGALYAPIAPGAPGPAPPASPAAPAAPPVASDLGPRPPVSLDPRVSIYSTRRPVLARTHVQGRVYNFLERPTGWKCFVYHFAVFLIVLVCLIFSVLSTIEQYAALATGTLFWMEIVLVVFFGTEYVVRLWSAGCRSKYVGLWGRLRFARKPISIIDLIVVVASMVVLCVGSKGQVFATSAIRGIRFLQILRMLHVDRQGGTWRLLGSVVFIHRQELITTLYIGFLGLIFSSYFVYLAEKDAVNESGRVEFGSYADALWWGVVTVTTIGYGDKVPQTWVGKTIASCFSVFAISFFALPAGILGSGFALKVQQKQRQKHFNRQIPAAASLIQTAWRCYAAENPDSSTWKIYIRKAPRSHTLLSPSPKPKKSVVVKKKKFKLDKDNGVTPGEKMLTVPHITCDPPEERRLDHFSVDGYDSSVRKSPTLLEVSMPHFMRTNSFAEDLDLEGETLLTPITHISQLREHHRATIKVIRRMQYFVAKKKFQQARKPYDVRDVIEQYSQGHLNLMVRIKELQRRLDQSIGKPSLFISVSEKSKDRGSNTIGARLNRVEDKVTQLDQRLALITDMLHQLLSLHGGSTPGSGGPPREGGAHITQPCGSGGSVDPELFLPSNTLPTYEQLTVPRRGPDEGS
KCNQ2 pot conf – rat KCNQ2 channel potentiator confirmation; shares compounds with KCNQ2 enhance; CHO-KCNQ2 cells, FluxOR thallium flux fluorescence; potentiation, less the hit threshold, % at 10 µM; 1,200 compounds, 68% hits; AID 2287;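 active = fluorescence ratio rising 3 SD or more over the vehicle control mean in both replicates, plus primary screen hit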;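 also: peak minus minimum thallium fluorescence divided by baseline after K/Tl stimulus; 0% = vehicle mean plus 3 SD and 100% = vehicle minus unstimulated blank difference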
Kir2-1 sel – mouse Kir2.1 off-target activity of KCNQ2 potentiators; shares compounds with KCNQ2 enhance; HEK293 Kir2.1, FluxOR thallium flux fluorescence; 1,200 compounds, 2% hits; activity over 3SD threshold, % at 10 µM; AID 2345;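 active = fluorescence ratio rise of at least 3 SD above the vehicle-control mean, seen in both replicates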;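 also: 0% = vehicle mean plus 3 SD and 100% = vehicle minus no-stimulus blank window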
KCNQ2 W236L MoA – potentiates the retigabine-insensitive rat KCNQ2 W236L mutant channel; shares compounds with KCNQ2 enhance; CHO KCNQ2-W236L, automated patch clamp current; current increase over 3SD of negative controls (%), active compounds read high, % at 25 µM; 940 compounds, 10% hits; AID 2558;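 active = current increase at least 3 SD of the untreated controls above them in both duplicate recordings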
* hit, by the source's call; i = inactive; . = no result shown. This is a sample that favours compounds with a hit; in the whole collection about 1.6% have one here.

SMILES	KCNQ2 enhance	KCNQ2 block	Kir21 confirm	HEK293 Tl flux	others
CC(C)Oc1ccc(C(CCN)C2CCCCC2)cc1 (stereo not drawn)	.	i	43.5%*	65.0%*
CCN(CC)C(=S)SCC(=O)c1ccc(F)cc1	.	i	.	.
CC(C)CC(NC(=O)C1CCCCC1)C(=O)NC(C)c1ccccc1 (stereo not drawn)	17.6*	i	i	i	CHO-K1 Tl ctr=3.7*;KCNQ1 pot spec=-24.9;KCNQ2 pot conf=29.1*;Kir2-1 sel=-39.2;KCNQ2 W236L MoA=i
O=C(Nc1n[nH]c(C(F)(F)F)n1)C1CC1	0.1	i	.	.
Cc1ccc(C)c(OCc2cc(C(=O)N3C[C@@H](C)O[C@@H](C)C3)no2)c1	1.39	i	.	.
O=C(Nc1cccnc1)c1ccc(Oc2ccccc2)cc1	18.4*	i	i	i	CHO-K1 Tl ctr=-12.4;KCNQ1 pot spec=-17.9;KCNQ2 pot conf=85.1*;Kir2-1 sel=-49.0;KCNQ2 W236L MoA=i
Cc1ccc(NC(=O)C2CCN(c3ncnc4c3nc3n4CCCCC3)CC2)nc1	0.42	i	.	.
CCN(CC)S(=O)(=O)c1cc(C)ccc1SC	.	i	.	.
COc1ccc(CNc2nc(NCc3ccc(OC)cc3)n(C(C)=O)n2)cc1	.	i	.	.
O=C(Cc1ccc(F)cc1)Nc1cccc(-c2cn3c(n2)SCC3)c1	10.1*	i	i	i	CHO-K1 Tl ctr=-12.8;KCNQ1 pot spec=-19.2;KCNQ2 pot conf=-28.9;Kir2-1 sel=-43.3
Cc1ccc(CNC(=O)CN(C)S(=O)(=O)c2ccc3c(c2)n(C)c(=O)c(=O)n3C)cc1	2.36	i	.	.
Cc1ccc(SCCNC(=S)Nc2ccc(C)c(C)c2)cc1	10.4*	i	i	72.5%*	CHO-K1 Tl ctr=1.9*;KCNQ1 pot spec=15.9*;KCNQ2 pot conf=-2.2;Kir2-1 sel=-31.8;KCNQ2 W236L MoA=i
O=C(NNC(=O)c1cc(-c2ccncc2)nc2ccccc12)Nc1ccc(F)cc1	1.77	i	.	.
N#Cc1nnn(-c2ccc(Cl)cc2)c1N	0.17	i	.	.
Cc1cccc(Nc2nc(NCCCN3CCOCC3)nc(N)c2[N+](=O)[O-])c1	1.16	i	.	.
S=C(Nc1ccccc1)N1CCCCC1	6.94*	i	i	i	CHO-K1 Tl ctr=-13.7;KCNQ1 pot spec=6.3*;KCNQ2 pot conf=-14.0;Kir2-1 sel=-28.9
CC(C)(C)CN1CCC(Oc2cccc(C(=O)NCCCOc3cccnc3)c2)CC1	0.38	i	.	.
O=C(O)CCCC(=O)N1CC(=O)Nc2ccccc21	1.68	i	.	.
O=C(NCc1cc([N+](=O)[O-])ccc1O)c1cccc(NS(=O)(=O)c2ccccc2)c1	.	i	.	.
Cc1cccnc1Nc1nc(-c2ccc(O)cc2)cs1	.	i	.	.
O=C(CSc1nc2ccccc2o1)Nc1ccccc1N1CCOCC1	0.43	i	56.0%*	i
CC(C)n1c(NCc2nc3ccccc3n2C)nc2ccccc21	.	i	.	.
O=C(NCCNCc1ccc(F)cc1)c1ccco1	1.18	i	.	.
Cc1cc(Br)ccc1NC(=O)CNC(=O)Cc1ccc(S(=O)(=O)N2CCOCC2)s1	0.02	i	.	.
Cc1cccc(N2CC(C)Cn3c2nc2c3c(=O)[nH]c(=O)n2C)c1 (stereo not drawn)	0.84	i	.	.
SMILES	KCNQ2 enhance	KCNQ2 block	Kir21 confirm	HEK293 Tl flux	others
COc1ccc(N(C(=O)Cn2nnc(-c3ccc(F)cc3)n2)C(C)C(=O)NC2CCCC2)cc1OC (stereo not drawn)	.	i	.	.
COc1ccc(CCC(=O)NCc2cccc(C(F)(F)F)c2)cc1	6.66*	i	i	i	CHO-K1 Tl ctr=23.8*;KCNQ1 pot spec=-17.1;KCNQ2 pot conf=-2.0;Kir2-1 sel=-33.4;KCNQ2 W236L MoA=i
O=C(Nc1ccccc1N1CCCC1)c1ccc(Cl)cc1Cl	.	i	.	.
Cc1cc(C)c(OCC(=O)OCC(=O)N(C)C2CCS(=O)(=O)C2)c(C)c1 (stereo not drawn)	1.37	i	.	.
COc1ccc(-n2c(SCCNCCO)nc3sc4c(c3c2=O)CCCC4)cc1	.	i	.	.
CCOc1cc(N2CCOCC2)c(OCC)cc1NC(=O)COC(=O)CCOc1ccc(C(C)(C)C)cc1	10.6*	i	i	i	CHO-K1 Tl ctr=3.1*;KCNQ1 pot spec=-23.5;KCNQ2 pot conf=-11.8;Kir2-1 sel=-13.9;KCNQ2 W236L MoA=i
